Values without a mark were called inactive.
How the values were obtained:
Details in all cases: 60 µM; 5 days; temperature: 20 °C
Meloidogyne hapla J2 = experiment: proportion of mobile M. hapla J2 relative to DMSO control (fraction of DMSO control); higher = more viable, less nematicidal, active = 0.7 or less
Outline: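 About 25 M. hapla J2 were placed in each well of a 96-well plate in distilled water, and compound was pinned in to a final 60 µM with 0.6% v/v DMSO. The sealed plates were shaken at 200 rpm at 20 °C for 5 days, after which 2 µL of 1 M NaOH went into each well. Mobility was then scored under the microscope and divided by the mean value from DMSO-only wells on the same plate. Each plate held eight such DMSO wells, and two biological replicates were averaged.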

[1] = test system: Caenorhabditis elegans dauer (daf-2(e1370)); experiment: proportion of mobile C. elegans dauer larvae relative to DMSO control (fraction of DMSO control); higher = more viable, less nematicidal, active = 0.63 or less; extreme values may be limits of the assay
Outline: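 Synchronized C. elegans larvae were kept for 48 h at 25 °C on MYOB plates seeded with E. coli OP50 to induce dauer formation, and roughly 20 dauers were transferred into each well of a 96-well plate containing liquid NGM. Compound was pinned in to a final concentration of 60 µM with 0.6% v/v DMSO, and the sealed plates were shaken at 200 rpm for 5 days at 20 °C. The fraction of mobile worms was scored under a dissection microscope against DMSO-only wells and averaged across two biological replicates.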

Ditylenchus dipsaci = experiment: proportion of mobile D. dipsaci (mixed stage) relative to DMSO control (fraction of DMSO control); higher = more viable, less nematicidal, active = 0.86 or less; extreme values may be limits of the assay
Outline: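 Ditylenchus dipsaci nematodes were cultured on pea plants in Gamborg B-5 agar, then extracted into water through a filter funnel, and roughly 20 worms in distilled water were placed in each well of a 96-well plate. Compound was pinned in to a final concentration of 60 µM (0.6% v/v DMSO), and the sealed plates were shaken at 200 rpm for 5 days at 20 °C. Mobile worms were counted under the microscope after 2 µL of 1 M NaOH was added. Mobility is given relative to DMSO controls as the mean of two biological replicates.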

SMILES	proportion of mobile M. hapla J2 (Meloidogyne hapla J2)	proportion of mobile C. elegans dauer larvae [1]	proportion of mobile D. dipsaci (Ditylenchus dipsaci)
Clc1ccc(-c2nc(-c3ccncc3)no2)cc1Cl	0.987	1	1
Cc1ccc(-c2nnc(SCC(=O)Nc3c(C)cc(C)cc3C)o2)cc1	0.979	1	1
O=C(CSc1nnc(-c2ccccc2)o1)Nc1cccc(C(F)(F)F)c1	1	1	1
O=C(Nc1ccccc1-c1nc(-c2cccnc2)no1)c1cccc(Cl)c1	0.837	1	1
COc1ccc(CSc2nnc(-c3ccc(Cl)cc3Cl)o2)cc1	1.01	1	1
Cc1cc(Cl)ccc1OCc1nc(-c2cccnc2)no1	1	1	1
O=C(CSc1nnc(-c2ccc(Cl)cc2)o1)Nc1ccccc1C(F)(F)F	0.752	1	1
Cc1ccc(-c2noc(-c3ccc(C)cc3Cl)n2)cc1	0.893	1	1
CC(C)(C)C(=O)Nc1ccccc1-c1nc(-c2ccncc2)no1	1	1	1
Cc1c(C(=O)CSc2nnc(-c3ccccc3)o2)c2ccccc2n1C	0.957	1	1
CCOc1nc(C)ccc1-c1noc(-c2ccccc2F)n1	0.851	1	1
O=C(CSc1nnc(-c2cccc(F)c2)o1)Nc1ccccc1C(=O)c1ccccc1	0.889	1	1
N#Cc1ccc(OCc2nc(-c3cccs3)no2)cc1	0.908	1	1
CC(Sc1nnc(-c2ccco2)o1)C(=O)NC(c1ccccc1)c1ccccc1 (centres undefined)	1.05	1	1
Cc1ccccc1-c1noc(CSc2nc3ccccc3[nH]2)n1	0.918	1	1
Brc1ccccc1-c1nc(-c2ccccc2)no1	1.04	0.676	1
COc1ccc(CCC(=O)Nc2ccc(-c3noc(-c4ccc(F)cc4)n3)cc2)cc1	0.746	1	1
Cc1cccc(-c2noc(-c3cccc(Br)c3)n2)c1	0.87	1	1
Cc1cccc(-c2noc(-c3ccc(Cl)cc3)n2)c1	1.05	1	1
CC(=O)Nc1c(C)ccc(CNC(=O)CSc2nnc(-c3ccc(C(C)(C)C)cc3)o2)c1C	0.88	1	1
COc1ccc(CCC(=O)Nc2ccc(-c3noc(-c4ccccc4C)n3)cc2)cc1	0.791	1	1
O=C(c1ccccc1-c1nc(-c2ccccc2Cl)no1)N1CCCC1	0.947	1	1
Fc1ccc(-c2nc(-c3cccc(C(F)(F)F)c3)no2)cc1	0.939	1	1
CCn1c(C)cc(C(=O)CSc2nnc(-c3ccccc3)o2)c1C	0.962	1	1
Cc1ccc(C)c(OCc2nc(-c3ccccc3Cl)no2)c1	0.854	1	1

SMILES	proportion of mobile M. hapla J2 (Meloidogyne hapla J2)	proportion of mobile C. elegans dauer larvae [1]	proportion of mobile D. dipsaci (Ditylenchus dipsaci)
Cc1cccc(OCc2nc(-c3ccncc3)no2)c1C	0.937	1	1
Clc1ccc(OCc2nc(-c3cccs3)no2)cc1	0.923	1	1
CCOc1ccc(-c2nc(-c3ccccc3)no2)cc1	0.922	1	1
O=C(CSc1nnc(-c2ccc(Cl)cc2Cl)o1)N1CCCCC1	0.934	1	1
COc1ccc(NC(=O)CSc2nnc(-c3ccccc3)o2)cc1	0.907	1	1
Clc1ccccc1-c1noc(-c2ccncc2)n1	0.953	1	1
N#Cc1ccccc1CSc1nnc(-c2ccccc2)o1	0.841	1	1
Cc1cccc(-c2noc(COc3ccccc3Cl)n2)c1	0.894	1	1
Clc1cccc(-c2nc(-c3ccc4c(c3)OCO4)no2)c1	0.943	1	1
CCOc1nc(-c2ccc(C)cc2)ccc1-c1noc(-c2cccnc2)n1	0.842	1	1
Brc1ccc(-c2noc(-c3ccco3)n2)cc1	1.01	0 (active)	0.875
O=C(CSc1nnc(-c2cccc(Br)c2)o1)c1ccccc1	1.02	1	0.714 (active)
CCCC(=O)Nc1ccccc1-c1nc(-c2ccccn2)no1	0.965	1	1
COc1ccc(-c2nnc(SCc3ccccc3)o2)cc1	0.96	1	1
Cc1cc(OCc2nc(-c3ccncc3)no2)cc(C)c1Br	1.03	1	1
Clc1ccc(-c2noc(-c3cccnc3)n2)cc1	1	0.452 (active)	1
Cc1ccc(-c2noc(COc3ccccc3Cl)n2)cc1	0.96	1	1
COc1ccc(Br)cc1-c1noc(-c2ccncc2)n1	0.759	1	1
COc1ccc(-c2noc(COc3ccc4c(c3)CCCC4)n2)cc1	0.959	1	1
Cc1cc(Br)ccc1OCc1nc(-c2ccncc2)no1	1.01	1	1
C(=C\c1ccccc1)/CSc1nnc(-c2ccncc2)o1	0.979	1	1
CCOC(=O)c1ccc(NC(=O)c2ccccc2-c2nc(-c3cccc(C)c3)no2)cc1	0.777	1	1
COc1ccc(C)cc1NC(=O)CSc1nnc(-c2ccc(Br)cc2)o1	0.938	1	1
Cc1nc(CSc2nnc(-c3ccc(Cl)cc3)o2)cs1	0.947	1	1
Brc1ccc(-c2nc(-c3ccccc3)no2)cc1	1	1	1

SMILES	proportion of mobile M. hapla J2 (Meloidogyne hapla J2)	proportion of mobile C. elegans dauer larvae [1]	proportion of mobile D. dipsaci (Ditylenchus dipsaci)
COc1cccc(-c2nnc(SCC(=O)Nc3cccc(C(F)(F)F)c3)o2)c1	1.01	1	1
COc1cccc(-c2noc(COc3cccc(C)c3C)n2)c1	1.04	1	1
COc1ccc(-c2noc(-c3ccc(C)c(Cl)c3)n2)cc1	0.986	1	1
Cc1cc(C)cc(-c2nc(-c3ccc(Cl)cc3)no2)c1	0.938	1	1
Clc1ccccc1CSc1nnc(-c2ccncc2)o1	0.974	1	1
Cc1ccccc1-c1noc(-c2cccc(Br)c2)n1	1.04	1	1
CCOc1ccccc1-c1nnc(SCC(=O)Nc2nccs2)o1	0.739	1	1
Clc1ccc(-c2noc(-c3ccc4c(c3)OCCO4)n2)cc1	1.02	1	1
Brc1ccc(OCc2nc(-c3ccc4c(c3)OCO4)no2)cc1	0.943	1	1
Cc1[nH]c2ccc(-c3nnc(SCC(=O)NCc4ccc(F)cc4)o3)cc2c1C	0.865	1	1
Clc1ccccc1-c1noc(COc2ccc(Br)cc2)n1	1.05	1	1
Cc1ccccc1-c1nnc(SCc2ccc(F)cc2)o1	0.939	1	1
Cc1ccc(CSc2nnc(-c3ccncc3)o2)cc1	0.951	1	0.75 (active)
COc1cccc(-c2nc(-c3ccc(F)cc3)no2)c1	0.862	1	1
Fc1ccc(-c2noc(COc3cccc(Cl)c3)n2)cc1	0.908	1	1
Cc1ccccc1-c1noc(-c2ccccc2C(=O)NCc2ccccc2)n1	0.874	1	1
Cc1ccc(SCc2nc(-c3ccccc3)no2)cc1	1.14	1	1
Cc1ccc(-c2nnc(SCC(=O)Nc3cc(C)c(C)cc3Br)o2)cc1	0.792	1	1
CCn1c(SCc2nnc(-c3ccccc3)o2)nnc1-c1ccco1	0.948	1	1
COc1ccc(CC(=O)Nc2ccc(-c3noc(COc4cccc(C)c4C)n3)cc2)cc1	0.88	1	1
COc1ccc(OC(C)c2nc(-c3cccnc3)no2)cc1 (centres undefined)	0.966	1	1
COc1ccc(-c2nc(-c3ccc(Cl)cc3)no2)cc1	1	1	1
COc1cccc(-c2noc(-c3ccc(Cl)cc3)n2)c1	0.983	0.562 (active)	1

— the supplement of paper PMC11219838
